Screening results as filed in PubChem BioAssay.
A selection: hits, their analogues and other compounds. The true share with any hit is near 19%.
RORgamma inh = ROR gamma (mouse) transcription inhibition | P51450 | Drosophila S2 Gal4-RORgamma UAS-luciferase reporter, 20 h | Potency, µM (highest dose often 53.6 µM), for the others: at the top dose activity change, negative = inhibition, actives largely listed as inhibitors | 5.4% of 310,000 active | AID 2551; note: nearly all actives have a fitted effect of over 60% in size
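Drosophila Schneider cells stably carrying a metallothionein-driven Gal4 DBD–ROR gamma fusion and a UAS-Photinus luciferase reporter were exposed to compound for 1 hr, then induced with copper sulfate (700 uM final) for 20 hr at ambient temperature before luminescence reading.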
TDP1 cell CPT = DT40-hTDP1 cell growth loss with CPT; chicken DT40 Tdp1-/-;hTDP1 cells + 20 nM CPT, ATP luminescence, 48 h; Potency, µM (top dose mostly 46.2 µM), for the others: at the top dose activity change, negative = growth inhibition, most hits filed as inhibitors; 12% of 420,000 active; AID 686979; note: nearly all actives have a fitted effect of over 55% in size
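Chicken DT40 Tdp1-/- cells complemented with human TDP1, 400 cells/well, exposed to compounds plus 20 nM camptothecin for at least 48 h at 37 C; viability read as ATP content by CellTiter-Glo luminescence.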
DT40 TDP1 no CPT = qHTS for Inhibitors of human tyrosyl-DNA phosphodiesterase 1 (TDP1): qHTS in cells in absence of CPT; DT40 Tdp1-/- hTDP1 cells, no CPT, ATP luminescence, 48 h; Potency, µM (top dose mostly 46.2 µM), without a hit: at the top dose activity change, negative = growth inhibition, hits mostly inhibitors; 15% of 420,000 active; note: nearly all actives have a fitted effect of over 55% in size
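Stably hTDP1-transfected Tdp1-null chicken DT40 cells were treated with library compounds minus camptothecin and grown for at least 48 hr at 37 °C, after which cellular ATP was quantified by luminescence.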
VP16 counter = inhibits Gal4-VP16 luciferase reporter, ROR gamma counter-screen. Potency, µM (doses to about 53.6 µM), without a hit: at the highest dose activity, negative = inhibition, hits mostly inhibitors. 3.5% of 310,000 active. Drosophila S2 Gal4-VP16 UAS-luciferase, luminescence, 20 h;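 note: Gal4-VP16 expression switched on by copper sulfate through the metallothionein promoter; nearly all actives have a fitted effect of over 50% in size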
TDP1 block = inhibitors of human tyrosyl-DNA phosphodiesterase TDP1; Potency, µM (top dose mostly 130 µM), for inactives: at the highest dose activity change, negative = inhibition, most hits filed as inhibitors; recombinant TDP1, AlphaScreen DNA substrate cleavage; Q9NUW8; 0.28% of 350,000 active; note: nearly all actives have a fitted effect of over 40% in size
Target sequence (Q9NUW8 whole entry, looked up): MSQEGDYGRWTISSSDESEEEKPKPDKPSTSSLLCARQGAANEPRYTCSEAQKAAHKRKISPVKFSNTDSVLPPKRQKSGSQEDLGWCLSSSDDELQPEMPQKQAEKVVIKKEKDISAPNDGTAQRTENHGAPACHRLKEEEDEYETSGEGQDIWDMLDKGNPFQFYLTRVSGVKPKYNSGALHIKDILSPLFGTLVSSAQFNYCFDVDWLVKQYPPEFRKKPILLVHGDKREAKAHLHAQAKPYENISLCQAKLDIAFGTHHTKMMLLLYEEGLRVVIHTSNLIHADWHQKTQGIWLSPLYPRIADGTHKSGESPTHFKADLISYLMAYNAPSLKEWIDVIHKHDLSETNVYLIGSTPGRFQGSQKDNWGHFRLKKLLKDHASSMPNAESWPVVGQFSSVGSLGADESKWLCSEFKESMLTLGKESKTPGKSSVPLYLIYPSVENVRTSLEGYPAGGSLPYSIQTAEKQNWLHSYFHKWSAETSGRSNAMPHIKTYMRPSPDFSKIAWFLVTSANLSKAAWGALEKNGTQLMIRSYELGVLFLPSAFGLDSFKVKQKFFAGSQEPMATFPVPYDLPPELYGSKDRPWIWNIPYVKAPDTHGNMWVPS
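E. coli-derived human Tdp1, 1 nM final. Cpd preinc 15 min RT; substrate 15 nM final, 5 min RT; AS bead mix 10 ug/ml final, 10 min RT. Signal loss = tyrosine-FITC cleavage. No-enzyme wells = max signal.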
Active calls of the source: *; ? = inconclusive; · = no result given; [ ] = remark or other dose. Calls come from the whole dose curve; as a rule, active = well fitted curve in the direction sought with a large enough effect; inconclusive = small, poorly fitted or top-dose-only effect, or another doubt; inactive = no such curve, though single readings can be large; an effect the other way counts as inactive or inconclusive. % is set by controls: 0 for no effect and ±100 for the full control effect; potency is the fitted concentration of half-maximal effect.

SMILES | RORgamma inh | TDP1 cell CPT | DT40 TDP1 no CPT | VP16 counter | TDP1 block
Cc1cc(=O)oc2c(C)c(OCC(=O)NC3CCN(Cc4ccccc4)CC3)ccc12 | 4% | ? | ? | 0% | 2%
COc1ccccc1C1CC(=O)Nc2cc(C)c(C)cc21 (centres undefined) | -3% | 6.5µM* | 8.2µM* | -3% | ·
CCOC(CNC(=O)c1cccn2c(=O)c3c(C)c(C)sc3nc12)OCC | -4% | 16µM* | 18µM* | -3% | ·
Cc1ccc(C(=O)C2=C(O)C(=O)N(Cc3cccnc3)C2c2ccc(Cl)cc2)o1 (centres undefined) | 9% | 10% | -22% | -8% | -5%
C[C@H](CO)N1C[C@H](C)[C@@H](CN(C)Cc2ccncc2)Oc2c(NC(=O)Cc3ccccc3)cccc2C1=O | · | ? | ? | · | 2%
CC(C)(C)OC(=O)N1CCC(c2c(C(=O)N3CCOCC3)cnn2-c2cccc(F)c2)CC1 | · | -5% | 8% | · | -1%
COc1ccc(-c2nc(CNS(=O)(=O)c3ccc(F)cc3)cs2)cc1 | · | ? | 18µM* | · | -3%
CCOC(=O)[C@@H]1CSCCS(=O)(=O)N1 | · | 12µM* | 18µM* | · | ·
C/C(=N\Nc1nccnc1Cl)c1ccc(F)cc1 | 5.6µM* | 6% | 0% | 2.8µM* | 5%
CCN(C(=O)Cn1c(=O)n(Cc2ccc3c(c2)OCO3)c(=O)c2ccc(C(=O)NC3CCCCC3)cc21)c1cccc(C)c1 | · | 15µM* | 16µM* | · | 5%
COc1ccc(Cn2c(C(=O)O)c(CNCc3ccc(OC)cc3OC)c3ccc(C)cc32)cc1 | · | 15µM* | 9.2µM* | · | 6%
C(=Cc1nc2ccccc2o1)c1ccc2c(c1)OCO2 | · | -12% | ? | · | ·
COc1ccc(/C=C(/C#N)c2nc(-c3ccc(Br)cc3)cs2)cc1 | · | ? | 23µM* | · | -2%[12.3 µM]
Nc1cc(=O)[nH]c(=O)n1Cc1ccccc1 | -9% | -2% | -10% | 7% | 3%
O=C(NNC(=O)c1ccc([N+](=O)[O-])cc1)c1ccc(F)cc1 | · | 1% | 8% | · | ·
CCOC(=O)c1sc(N)c(C(=O)OC)c1C | 20% | -1% | -5% | 12% | -4%
O=C(NN=C1c2ccccc2-c2ccccc21)c1ccccn1 | 3.2µM* | ? | ? | 4.5µM* | 2%
Cc1[nH]c2ccccc2c1/C=C(\C#N)C(=O)NC1CC1 | ? | -18% | -4% | 21% | 6%[56.1 µM]
COc1ccc2cc(C(=O)C3CCCN(C(=O)c4csnn4)C3)ccc2c1 (centres undefined) | -6% | -20% | ? | -17% | 0%
CCN1C(=O)c2ccccc2Sc2ccc(NC(=O)COc3ccc(Cl)cc3)cc21 | · | 16µM* | 18µM* | · | 11%
COCCN(C(=O)c1cc2c(s1)CCC2)c1c(N)n(CC(C)C)c(=O)[nH]c1=O | · | 1% | -6% | · | ?
CCN(CC)c1ccc(/C=C/c2ccc3ccccc3n2)cc1 | · | 0.16µM* | 0.16µM* | · | ·
CCCN(CCC)c1nc(Cl)nc(NCc2ccco2)n1 | ? | -11% | -24% | 13% | 3%
COc1cccc(-c2nn(-c3ccccc3)cc2CN2CCCO2)c1 | -21% | 12% | -19% | -17% | 1%
O=C(C1CC(=O)N(c2ccc3c(c2)OCCO3)C1)N1CCN(c2ccccc2O)CC1 (centres undefined) | -3% | 21µM* | ? | -3% | 3%
SMILES | RORgamma inh | TDP1 cell CPT | DT40 TDP1 no CPT | VP16 counter | TDP1 block
CCn1c(=O)cc(SCC(=O)NCCc2cc(OC)ccc2OC)c2ccccc21 | · | 21µM* | 21µM* | · | 3%
CC(=Nc1ccccc1)C1=C(O)C(Cc2cccc(F)c2)NC1=O (centres undefined) | · | 0.0058µM* | 0.1µM* | · | ·
CCOC(=O)N1CCN(C(=O)CSc2nc3c(cnn3-c3ccc(Cl)cc3)c(=O)[nH]2)CC1 | 8% | 21µM* | 26µM* | -15% | 5%
COc1cccc(C(=O)N2c3cc(C)ccc3C(C)(c3ccccc3)CC2(C)C)c1 (centres undefined) | · | ? | 15µM* | · | 5%[12.3 µM]
CCOC(=O)c1c(NC(=O)CC)sc(C(C)=O)c1C | ? | ? | ? | -2% | -1%
CC1(C)O[C@@H]2[C@@H](CO[C@@]3(COS(N)(=O)=O)OC(C)(C)O[C@@H]23)O1 | 5% | -29% | -27% | -8% | 6%
COc1ccc(/C=C2/C=Cc3ccccc32)cc1 | · | 1% | ? | · | ·
CC(=O)Nc1sc2c(c1C(c1cccc(Cl)c1)N1CCN(CCO)CC1)CCCC2 (centres undefined) | -26% | 16µM* | 26µM* | ? | 8%
Cc1nn(-c2ccccc2)c(N2CCCC2)c1/C=N/NC(=S)Nc1ccc(F)cc1 | · | 5.8µM* | 8.2µM* | · | ·
Cc1occc1C(=O)NNC(=S)Nc1ccccc1 | 14µM* | 1% | -13% | 10% | 1%
CC(C)(C)C1CCC(=NNc2ccc(S(N)(=O)=O)cc2[N+](=O)[O-])CC1 (centres undefined) | 0% | 16µM* | 21µM* | ? | 8%
COc1ccc(C(CNC(=O)c2cc3ccccc3o2)N2CCCCC2)cc1 (centres undefined) | -11% | ? | 21µM* | 13% | 5%
CCOc1ccccc1C(=O)NCC(=O)N1CCN(Cc2ccc3c(c2)OCO3)CC1 | · | 29µM* | ? | · | 0%
Cc1ccc(CN2CCN(Cc3c(C)nn(C(C)C)c3C)CC2CCO)o1 (centres undefined) | -17% | 1% | -1% | -9% | 9%
COc1cccc(/C=N/NC(=O)N/N=C/c2cccc(OC)c2O)c1O | -23% | ? | 3.7µM* | 4% | ·
